# Bioassay records from PubChem BioAssay.
# CHO-K1 Ca ag = counter-screen for M1 agonists: effect in parental CHO-K1 cells. Fluo-8 calcium fluorescence; scaled to maximal ATP response, vehicle zero. activation, % at 3 µM. 360,000 tested, 0.48% active. AID 602248, 2012; in the data active = activation above about 15%;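 note: untransfected CHO-K1 host cells lacking M1 receptor as counterscreen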
# CHRM1 antagonist = human M1 muscarinic receptor antagonists, primary screen, CHO-K1 cells, Fluo-8 calcium fluorescence, 1536-well; CHO-K1 hM1, ACh EC80 antagonist; inhibition, % at 3 µM; 360,000 tested, 1.3% active; AID 588852, 2011;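 active = percent inhibition above its own plate's cutoff, namely the mean of that plate's compound wells plus 3 SD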;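 note: peak over basal fluorescence ratio during 140 s after agonist addition; 0% = ACh EC80 plus DMSO and 100% = DMSO alone without agonist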
# Target sequence (P11229 whole entry, looked up): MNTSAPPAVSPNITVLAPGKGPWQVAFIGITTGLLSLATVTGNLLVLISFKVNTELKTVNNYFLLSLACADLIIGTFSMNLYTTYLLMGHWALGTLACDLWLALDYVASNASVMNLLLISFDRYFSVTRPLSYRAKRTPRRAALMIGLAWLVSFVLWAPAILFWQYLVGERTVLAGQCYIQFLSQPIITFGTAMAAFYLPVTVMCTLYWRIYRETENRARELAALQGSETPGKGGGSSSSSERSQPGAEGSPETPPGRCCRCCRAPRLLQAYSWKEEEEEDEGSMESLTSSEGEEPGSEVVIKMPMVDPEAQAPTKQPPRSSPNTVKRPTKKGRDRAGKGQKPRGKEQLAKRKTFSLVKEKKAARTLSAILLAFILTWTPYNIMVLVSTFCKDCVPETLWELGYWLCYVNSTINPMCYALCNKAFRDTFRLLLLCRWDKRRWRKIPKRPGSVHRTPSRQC
# CHO-K1 Ca antag = M1 antagonist counterscreen hit in parental CHO-K1 cells. 360,000 tested, 0.6% active. AID 602250. inhibition, % at 3 µM. ATP-induced calcium, Fluo-8 fluorescence;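 active = inhibition above a per-plate cutoff, the plate's mean sample inhibition plus 3 SD, cut at about 24% in these data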;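 note: 0% = DMSO plus EC80 ATP and 100% = DMSO alone without ATP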
# M1 ag = human M1 muscarinic receptor agonists, primary screen, Fluo-8 calcium fluorescence, CHO-K1 cells, HTS. Muscarinic acetylcholine receptor M1 (Homo sapiens), P11229. CHO-K1 hM1, agonist mode; 0% DMSO, 100% acetylcholine EC100. activation, % at 3 µM. 360,000 tested, 0.33% active;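 active = activation above the run's mean compound activation plus 3 SD, cut at about 16% in these data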;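 note: peak over basal fluorescence ratio within a 140 s kinetic read after compound addition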
# CHRM1 PAM = human M1 muscarinic receptor positive allosteric modulators, primary screen, CHO-K1 cells, Fluo-8 calcium fluorescence, 1536-well; Muscarinic acetylcholine receptor M1 (Homo sapiens), P11229; CHO-K1 hM1, ACh EC20; 0% = ACh EC20, 100% = maximal ACh; activation, % at 3 µM; 360,000 tested, 0.088% active; in the data active = activation above about 19%, passing the limit was not always enough
# M1 PAM parental = nonselective calcium activators in parental CHO-K1 cells, primary screen, counter-screen for M1 PAM project, cell-based, Fluo-8 calcium fluorescence, full deck, 1536-well; activation, % at 3 µM; AID 602247, 2012; 360,000 tested, 0.02% active; ATP EC20; 0% at ATP EC20, 100% at ATP max;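 active = activation above the run cutoff, the mean activation of all test compounds plus 3 SD, cut at about 40% in these data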;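 note: peak over basal fluorescence ratio in a 140 s read after ATP addition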
# An asterisk follows results filed as active. A selection: hits, their analogues and other compounds. The true share with any hit is near 2.4%.
SMILES,CHO-K1 Ca ag,CHRM1 antagonist,CHO-K1 Ca antag,M1 ag,CHRM1 PAM,M1 PAM parental
Cc1ccc(NC(=O)CN2C(=O)NC3(CCCCC3C)C2=O)cc1S(=O)(=O)N1CCOCC1 (stereo unspecified),0,13,14,-1,-10,10
COc1cccc(NC(=O)CCc2nc(-c3ccccc3F)no2)c1,3,-4,-2,1,9,15
CN1C(=O)c2cccc(NCCCN3C(=O)c4ccccc4C3=O)c2C1=O,1,-10,-14,-6,8,-2
CC(Sc1nncs1)C(=O)Nc1ccc2c(c1)OCCO2 (stereo unspecified),0,-4,25*,-2,10,9
CN1CCCN(C(=O)CC(c2ccccc2)c2ccccc2)CC1,0,99*,2,-12,-31,0
Cc1noc(C)c1COc1ccccc1C(=O)N(C)Cc1ccco1,4,5,-2,-1,-1,16
O=C(NCc1ccc(Cl)c(Cl)c1)C1CCCC1,0,-7,3,-4,11,6
COC(=O)c1ccc(OC(=O)c2ccc(OC)c(OC)c2)c(OC)c1,1,-2,-3,-3,2,9
O=C(NC(=S)NNC(=O)c1ccc(Cl)cc1Cl)c1cccnc1,0,2,11,-3,1,-5
COC(=O)CCC(=O)N(C)CC1CCCN(CCc2cccc(C(F)(F)F)c2)C1 (stereo unspecified),0,44*,-2,-11,-25,5
CCOc1ccc(N/C(N)=N/c2nc(C)cc(C)n2)cc1,17*,16,8,6,-19,-4
C/C(=N\NC(=O)c1cc2ccccc2cc1O)c1ccccn1,0,-22,-15,2,29*,-2
CCOC(=O)c1nc(Nc2cc(Cl)ccc2OC)c2ccccc2n1,1,-13,-9,-3,10,2
NS(=O)(=O)c1ccc(NC(=O)COC(=O)Cc2c[nH]c3ccccc23)cc1,0,2,0,-2,-2,-7
Cc1ccc(Cl)cc1N1C(=O)CC(Sc2ccccc2N)C1=O (stereo unspecified),1,-6,0,0,6,12
COC(=O)[C@H](Cc1c[nH]c2ccccc12)NC(=O)Cc1c[nH]c2ccccc12,13,-8,-6,2,4,8
CC1(CO)COC2(OC1)C(=O)Nc1ccccc12 (stereo unspecified),1,6,-7,-2,-2,-12
Cc1cccc(N2CC(O)(c3cccs3)[N+]3=C2CCCC3)c1 (stereo unspecified),0,14,1,-4,-5,-15
COc1ccc(Cl)cc1NC(=O)Cn1c(NCCO)nc2ccccc21,0,2,-11,-7,4,2
COc1cccc(CC(NC(C)=O)C(=O)NC2CCN(C(=O)c3ccc(Cl)cc3)CC2)c1OC (stereo unspecified),1,-22,3,1,30*,27
CC(C)(C)c1cc(NC(=O)C2(C)CCN2C(=O)c2ccccc2CCc2ccccc2)no1 (stereo unspecified),1,-8,-16,-4,-4,17
O=C(NCC1OCCCN1S(=O)(=O)c1cc(F)ccc1F)C(=O)NC1CCCCCC1 (stereo unspecified),2,3,32*,-4,-3,2
O=C(NC1(C(F)(F)F)N=C(c2ccccc2)NC1=O)c1ccccc1 (stereo unspecified),0,-6,27*,-5,4,-13
CCOC(=O)N1CCC(N2Cc3cccc(C(=O)NCc4ccccn4)c3C2=O)CC1,1,28*,-8,-10,-22,16
N/N=C(\c1ccccc1)C12CN3CN(CN(C3)C1)C2,0,58*,4,-9,-27,19
SMILES,CHO-K1 Ca ag,CHRM1 antagonist,CHO-K1 Ca antag,M1 ag,CHRM1 PAM,M1 PAM parental
CCc1cc(=O)oc2cc(C)cc(OC(C)C(=O)NC3CCN(Cc4ccccc4)CC3)c12 (stereo unspecified),0,12,-12,23*,-7,-5
O=C(NNC(=O)c1ccccc1F)c1ccc(-n2cncn2)c([N+](=O)[O-])c1,0,36*,18,1,-12,-14
Cc1cc(NC(=O)CS(=O)(=O)c2cn(Cc3cccc(F)c3)c3ccccc23)no1,2,-9,-2,17*,20,7
Cc1ccc(NC(=S)NC(=O)c2ccc(Br)o2)c(C)c1,19*,-7,9,-12,11,3
O=C(CS(=O)(=O)Cc1ccccc1)NCCc1ccc(F)cc1,0,-2,-7,3,15,2
Cc1ccc(OCCCNC2CCCC2)cc1,1,-6,-12,-11,1,21
COc1cccc(CN(C)CC(=O)Nc2cccc(S(=O)(=O)N(C)c3ccccc3)c2)c1OC,5,12,-17,-5,-14,-5
Cc1nc2c(OCc3cc(Cl)cc(Cl)c3)cccn2c1N(C)C(=O)CCC1CCCC1,3,38*,5,-7,-17,-8
COc1ccc(NS(=O)(=O)c2ccc(C(=O)N3CCN(c4ccc(F)cc4)CC3)cc2)cc1,16*,28,1,9,-15,-7
COc1ccc(C(C(=O)NCCC(C)C)N(CCN2CCOCC2)C(=O)Cn2nnc3ccccc32)c(OC)c1 (stereo unspecified),1,4,-6,-12,11,27
CCOC(=O)N1CCN(C(=O)CSCC(=O)Nc2nc(-c3ccc(-c4ccccc4)cc3)cs2)CC1,8,48*,7,4,-19,8
Cc1[nH]c2ccccc2c1/C=N/Nc1ccc([N+](=O)[O-])cc1,21*,35*,34*,16*,-10,0
CCCCOc1ccc(CN2CCCCC2)cc1,1,42*,-22,-15,-31,15
CCCC[n+]1ccn(C2=C([O-])c3ccccc3C(=O)/C2=N\S(=O)(=O)c2ccccc2)c1,0,-4,-4,-2,-1,14
COc1ccc(CCNC(=O)c2ccccc2NC(=O)CN2CCN(c3ccccc3O)CC2)cc1,8,28*,7,2,-8,10
CCC(C(=O)Nc1ccc(C)cc1)c1ccccc1 (stereo unspecified),1,8,-8,-3,-2,8
COc1cccc(C(=O)C2CCCN(Cc3cn(C)nc3-c3ccccc3)C2)c1 (stereo unspecified),0,-8,3,-10,2,6
Cc1cc(=O)[nH]c(N2CCCCC2)n1,1,-3,-9,-2,2,11
CCc1nc2ccc(C(=O)N3CCCC(C(N)=O)C3)cn2c1N(C)Cc1ccc(OC)cc1 (stereo unspecified),0,39*,3,-10,-24,2
CC(C(=O)NC1CCCCC1)N1CCN(S(=O)(=O)c2cccs2)CC1 (stereo unspecified),0,-1,-15,-5,4,14
